The record followed here is the supplement of paper PMC8007513.

Structures can show the parent of a compound that is named as a salt. ± gives the standard error. About 75 (6%) of roughly 1,300 compounds showed an effect of 50% or more. Many of the other results were omitted from the sample, so strong results are more common in it than they were.

For this test, the system named is Trichoderma virens ATCC 9645. Description: growth yield (OD600) relative to untreated control; higher = less growth inhibition. Particulars: compound concentration: 100 uM. The procedure, abridged: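 Library compounds (100 μM final), with or without a co-applied biocide (200 ng ml^−1), were added to 100 μl aliquots of Trichoderma virens ATCC 9645 spores at 15,000 spores ml^−1 in potato dextrose broth. Cultures were grown at 30 °C in 96-well plates, and OD600 was measured at 40 h and 72 h. Each growth value is a mean of duplicate screens, expressed relative to the control with neither agent.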

As to `CCCCOc1cc(C(=O)OCCN(CC)CC)ccc1N` [Benoxinate hydrochloride], the growth yield is 103 ± 3% (40 h) and 103 ± 1.1% (72 h).
Consider `CCN(CC)CCOC(=O)C(c1ccccc1)c1ccccc1` [Adiphenine hydrochloride], for which the growth yield reads like this: (40 h) 98.8 ± 7.6%; (72 h) 96.9 ± 5.5%.
For `O=c1[nH]c(=O)n([C@H]2C[C@H](O)[C@@H](CO)O2)cc1I` [Idoxuridine], in that order: 102 ± 3.8% and 99.4 ± 3.1%.
The like results for `CCCCOc1cc(C(=O)NCCN(CC)CC)c2ccccc2n1` [Dibucaine] were, in that order, 101.02 ± 1e-14% and 98.37 ± 0.21%.
For `COc1ccc2cc([C@@H](C)C(=O)O)ccc2c1` [(R) -Naproxen sodium salt], in that order: 84.5 ± 7% and 87.2 ± 6.4%.
Take `CN(C)CC/C=C1/c2ccccc2Sc2ccc(Cl)cc21` [Chlorprothixene hydrochloride]: the growth yield runs as follows: (40 h) 70.5 ± 6.3%; (72 h) 90.8 ± 2.7%.
The like results for `CN(C/C=C/c1ccccc1)Cc1cccc2ccccc12` [Naftifine hydrochloride] were, in that order, 15.6 ± 1.6% and 55.5 ± 4.3%.
Take `Cc1c(F)c(N2CCNC(C)C2)cc2c1c(=O)c(C(=O)O)cn2C1CC1` (centres undefined) [Grepafloxacin]: the growth yield reads like this: (40 h) 99.9 ± 1.4%; (72 h) 97.53 ± 0.63%.
The like results for `CCCCc1oc2ccccc2c1C(=O)c1cc(I)c(OCCN(CC)CC)c(I)c1` [Amiodarone hydrochloride] were, in that order, 3.18% and 2.94%.
The like results for `CC(Cc1cccc(C(F)(F)F)c1)NCCOC(=O)c1ccccc1` (centres undefined) [Benfluorex] were, in that order, 83.5 ± 3.5% and 95.9 ± 1.9%.
The like results for `CC=CC1=C(C(=O)O)N2C(=O)[C@@H](NC(=O)[C@H](N)c3ccc(O)cc3)[C@H]2SC1` [Cefprozil] were, in that order, 100 ± 1.4% and 92.7 ± 3.1%.
For `CC(CN(C)C)C(C)(O)Cc1ccc(Cl)cc1` (centres undefined) [Clobutinol hydrochloride], the growth yield runs as follows: (40 h) 105 ± 3.5%; (72 h) 104 ± 2.5%.
For `CC[C@H](C)C(=O)O[C@H]1CCC=C2C=C[C@H](C)[C@H](CC[C@@H]3C[C@@H](O)CC(=O)O3)[C@H]21` [Mevastatin], in that order: 103 ± 7.6% and 96.2 ± 6.6%.
For `CCC1NC(=O)c2cc(S(N)(=O)=O)c(Cl)cc2N1` (stereo not drawn) [Quinethazone], in that order: 114 ± 1.4% and 107 ± 1.1%.
As to `Nc1ncnc2c1ncn2C1OC(COP(=O)(O)O)C(O)C1O` (stereo not drawn) [Adenosine 5'-monophosphate monohydrate], the growth yield by setting is: (40 h) 106 ± 1.3%; (72 h) 107 ± 3.6%.
As for `Oc1c(Cl)cc(Cl)c2cccnc12` [Chloroxine], the growth yield (40 h) was 1.27 ± 0.32% and the growth yield (72 h) was 1.36 ± 0.32%.
The like results for `CO[C@@]1(NC(=O)Cc2cccs2)C(=O)N2C(C(=O)O)=C(COC(N)=O)CS[C@@H]21` [Cefoxitin sodium salt] were, in that order, 94.4 ± 3.5% and 94.8 ± 1.9%.
In the case of `Cc1cc(C)nc(NS(=O)(=O)c2ccc(N)cc2)n1` [Sulfamethazine sodium salt], the growth yield by setting is: (40 h) 106 ± 4.5%; (72 h) 101 ± 2.2%.
For `CO[C@H]1/C=C/O[C@@]2(C)Oc3c(C)c(O)c4c(O)c(c(/C=N/N5CCN(C6CCCC6)CC5)c(O)c4c3C2=O)NC(=O)/C(C)=C\C=C\[C@H](C)[C@H](O)[C@@H](C)[C@@H](O)[C@@H](C)[C@H](OC(C)=O)[C@@H]1C` [Rifapentine], the growth yield was determined as 84.5% (40 h) and 94% (72 h).
For `CC(C)NC[C@@H](O)COc1ccc(CC(N)=O)cc1` [(R)-(+)-Atenolol], the growth yield came to 102 ± 4% (40 h) and 97.8 ± 1.8% (72 h).
As for `COc1c2occc2c(OC)c2c(=O)cc(C)oc12` [Khellin], the growth yield was found to be 97.7 ± 1.8% (40 h) and 95.1 ± 5.1% (72 h).
For `CC1=C(C(=O)O)N2C(=O)[C@@H](NC(=O)[C@H](N)c3ccc(O)cc3)[C@H]2SC1` [Cefadroxil], in that order: 104 ± 8.9% and 106 ± 9.1%.
For `CN1CCN(CCCN2c3ccccc3Sc3ccc(Cl)cc32)CC1` [Prochlorperazine dimaleate], in that order: 31 ± 8.7% and 108 ± 2.4%.
Compound `C[C@@H]1C[C@H]2[C@@H]3C[C@H](F)C4=CC(=O)C=C[C@]4(C)[C@@]3(F)[C@@H](O)C[C@]2(C)[C@@]1(O)C(=O)COC(=O)C(C)(C)C` [Flumethasone pivalate] had a growth yield (40 h) of 106 ± 7.2% and a growth yield (72 h) of 104 ± 5.3%.
Consider `CNC(C)CCC=C(C)C` (centres undefined) [Isometheptene mucate], for which the growth yield by setting is: (40 h) 99.1 ± 3.8%; (72 h) 96.2 ± 4.3%.
As for `CCCN(CCC)CCc1cccc2c1CC(=O)N2` [Ropinirole hydrochloride], the growth yield runs as follows: (40 h) 99.43 ± 0.64%; (72 h) 103 ± 1.1%.
For `Cc1cc2cc3c(C)cc(=O)oc3c(C)c2o1` [Trioxsalen], the growth yield (40 h) stood at 42.1 ± 0.48% and the growth yield (72 h) was found to be 73.7 ± 4.5%.
Consider `CN(Cc1ccc(C(C)(C)C)cc1)Cc1cccc2ccccc12` [Butenafine Hydrochloride], for which the growth yield by setting is: (40 h) 2.06 ± 1.4%; (72 h) 1.99 ± 1.1%.
Regarding `Cc1cccc(N(C)C(=S)Oc2ccc3ccccc3c2)c1` [Tolnaftate], the growth yield is, setting by setting: (40 h) 0%; (72 h) 0%.
With `Nc1ccc(/N=N/c2ccccc2)c(N)n1` [Phenazopyridine hydrochloride], the growth yield by setting is: (40 h) 21.1 ± 1.4%; (72 h) 49.4 ± 6.2%.
The like results for `COc1cc2nc(N(C)CCCNC(=O)C3CCCO3)nc(N)c2cc1OC` (centres undefined) [Alfuzosin hydrochloride] were, in that order, 104.7 ± 0.79% and 105 ± 3.6%.
`O=c1oc2ccccc2c(O)c1Cc1c(O)c2ccccc2oc1=O` [Dicumarol]: the growth yield came out at 94 ± 0.95% (40 h) and 92.4 ± 0.94% (72 h).
